# Assay results as given in the supplement of paper PMC6555819.
# Columns and labels:
# Assay in all cases: PBM binding z-score (relative to random genomic background probes); higher = stronger binding; sequences stand for … in GC…GCGATTGACAGCGTAGAATGAAGG
# [1] = system: FXR:RXRa (NR concentration 270 nM, RXRa partner concentration 90 nM)
# How it was run: (§1)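 Custom Agilent 4×180K protein-binding microarrays carried double-stranded probes, each with a 34-nt variable region. These regions held direct-repeat seeds, single-nucleotide variants, half-site ablations and random human genomic background sequences. Ligand-free nuclear receptor dimers were incubated on the arrays for 1 h, antibodies against each partner (one per run) detected binding, and scanned fluorescence was regression-normalized. Binding z-scores take the random background probes as reference.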
# [2] = system: LXRa:RXRa (NR concentration 270 nM, RXRa partner concentration 90 nM)
# How it was run: as §1
# [3] = system: LXRa homodimer (NR concentration 270 nM)
# How it was run: as §1
# [4] = system: LXRb:RXRa (NR concentration 270 nM, RXRa partner concentration 90 nM)
# How it was run: as §1
# [5] = system: LXRb homodimer (NR concentration 270 nM)
# How it was run: as §1
# [6] = system: PPARa:RXRa (NR concentration 270 nM, RXRa partner concentration 90 nM)
# How it was run: as §1
# [7] = system: PPARg:RXRa (NR concentration 180 nM, RXRa partner concentration 90 nM)
# How it was run: as §1
# [8] = system: PPARg:RXRa 270nM:90nM, anti-RXR (NR concentration 270 nM, RXRa partner concentration 90 nM)
# How it was run: as §1
# [9] = system: PPARg:RXRa 30nM:10nM, anti-RXR (NR concentration 30 nM, RXRa partner concentration 10 nM)
# How it was run: as §1
# [10] = system: PPARg:RXRa 90nM:30nM, anti-RXR (NR concentration 90 nM, RXRa partner concentration 30 nM)
# How it was run: as §1
Sequence,PBM binding z-score [1],PBM binding z-score [2],PBM binding z-score [3],PBM binding z-score [4],PBM binding z-score [5],PBM binding z-score [6],PBM binding z-score [7],PBM binding z-score [8],PBM binding z-score [9],PBM binding z-score [10]
TGGATGAGGTTATAAGATCAGGGAACGTTGCAAA,1.51,1.26,0.181,1.52,0.594,2.42,0.897,1.54,0.844,1.35
CGAACTACGTCATTGACAGGACAGTGAATAGTAA,-0.386,-0.38,-0.195,-0.327,-0.182,-0.47,0.307,-0.251,-0.294,-0.164
TTACCAGGGTGAAAGGTCGTTGATGCACGCCTTG,3.76,3.21,0.701,3.12,-0.0752,5.36,8.62,7.7,6.89,9.22
GTAACGAGGGCAAAGTTGATAGCATCTGTCGACG,1.48,1.29,-0.238,1.17,0.169,4.2,7.58,7.24,6.77,7.65
TCTTGTACATCAAGCAGGTTAAGAAAGCCTGAGT,0.785,0.852,-0.0231,0.861,0.106,1.05,-0.153,1.37,3.03,2.18
CGTCCAAGGTCAGAGATGTCAGTGAATGCCGAGT,4.67,2.73,0.142,1.82,-0.161,3.59,2.24,2.19,0.132,1.04
CGAACTAGGTCATCCAGGACGGTGAATACATTGA,4.05,2.29,0.0785,1.64,-0.427,4.85,7.27,6.3,3.61,5.41
GATACAGGGTTAGCTAGAGGCCAGAGTATGGAAA,0.0111,0.711,-0.451,0.181,-0.961,0.87,0.379,0.0848,-0.37,-0.205
TTACCAAGGTGTAAGGTCGTTGATGCACGCCTTG,0.533,0.628,-0.156,0.478,-0.764,2.06,2.4,4.03,1.99,3.46
AATACAGGGTCACTAGGCCTGAGTAGGTACGAAT,6.29,4.71,0.651,3.72,0.544,5.53,6.71,5.29,2.26,4.42
TAGCCAAGGTCATTGGGCCAGTATAGTACGCATC,7.45,5.57,1.49,4.67,0.952,5.95,6,5.57,2.47,3.59
GGAACGAGGGCAAAGTCGATAGCATCTGTCGACG,0.356,0.379,-0.902,-0.096,-0.476,1.74,1.97,2.58,0.954,2.36
AGTCAAAGTTCATCTAGGTAAGGTAAGATATGCT,6.12,6.16,5.26,4.05,1.73,5.02,6.22,6.34,3.3,5.66
TCTAGTTGGTCACGGAGGTCGCACACGACGGGTA,0.941,1.09,-0.0222,1.04,0.0566,2.04,1.61,2.28,2.83,2.43
ACTTACGGGTCAACGAGGTAATAGCACGCGTATA,6.86,4.42,0.29,3.61,0.727,5.72,5.56,5.53,2.48,4.37
TCTGGTAGATCAAGCAGGTTAAGAAAGCCTGAGT,-0.292,-0.109,-0.642,0.00998,-1.25,0.171,-0.556,0.81,2.17,1.5
AGTCAAAGTTCATCTCGGTAACGTAAGATATGCT,6.81,6.1,5.38,3.79,1.92,4.76,6.02,6.19,3.18,5.22
AGAATGACGTTACCAAAGATCAGGGAAACGCTTG,-0.187,-0.0658,-0.236,-0.336,-0.144,-0.289,0.77,0.125,0.189,0.17
GCTCGGAGGACAAGGTCAGAGTTTTGTCCGTAGA,1.98,1.71,-0.00501,1.56,-0.35,2.42,0.985,1.89,-0.291,0.859
CAGACTGGGGCAGAAAGGTTACCATACCATCCGG,1.11,1.5,-0.0304,1.4,0.122,2.53,2.23,3.3,1.29,2.79
TCGAGTAGGTTAGTCGGCGCATTCAGCCAACATA,-0.102,-0.169,-0.745,-0.439,-1.53,0.0972,-0.358,0.362,0.699,0.562
GATACAGGGTCACCTAGAGGCCAGAGTATGGAAA,6.92,4.72,-0.102,3.99,-0.035,5.79,6.93,6.02,2.71,4.91
TCGAGTAGGTTAGGGGCATTCCGAATGGCGTCGA,0.369,0.403,-0.233,0.645,-0.872,1.25,0.541,2.27,1.24,1.64
ACAATGAGGTTATTAAGATCAGGGAATTGCGGTC,1.54,1.7,0.283,1.26,0.952,2.42,1.45,1.7,0.622,1.3

Sequence,PBM binding z-score [1],PBM binding z-score [2],PBM binding z-score [3],PBM binding z-score [4],PBM binding z-score [5],PBM binding z-score [6],PBM binding z-score [7],PBM binding z-score [8],PBM binding z-score [9],PBM binding z-score [10]
TCTCGGAGGACATGAAAGGTCAGAGCTCGACATC,2.65,3.67,2.92,3.09,-0.221,3.34,1,2.68,2.8,2.61
CCTACTGGGCCATTCAGAGGTCATGGATCATATG,2.57,4.16,5.17,3.61,-0.202,4.54,2.64,3.6,1.23,3.29
CCGACTGGGGCAGAAAAGTTACCATACCATCCGG,-0.281,-0.694,-0.371,-0.55,-1.1,-0.413,0.56,-0.294,-0.571,-0.517
ACTCGCAGGACAAAGGTCAGAGCTACGCCAGTGA,3.77,4.15,1.13,3.23,0.178,4.75,7.12,6.87,5.49,6.99
AAAGACAGGTGATGAAGGTAACTCAGGCTATCAT,-0.191,-0.0472,0.0332,0.0714,-0.0721,0.593,0.785,0.567,0.567,0.473
CCTACCAGGCCAATCTGGGTCACTCAAGGCTTGA,1.15,1.52,0.0755,1.01,-0.051,2.92,2.3,2.4,-0.0148,1.57
TCTCGGAGGACACGAAGGCCAGAGCTTTCCAGAG,0.413,-0.099,-0.863,-0.477,-0.953,0.156,-0.048,0.609,1.81,1.36
ATCGAAAGGTCGGGGTGAGTATAGAGAAAGGGAA,3.39,3.1,0.378,3.56,1.97,4.39,2.87,2.83,1.07,2.04
GGAACGAGGGCAAGTTGATAGGAGAGTTTGATGG,0.63,0.287,-0.48,0.289,-0.332,1.81,1.05,0.946,0.0757,0.63
GGGACTGGGGCATCAGCAGGTTACCATAACTTAA,0.464,0.607,0.713,1.81,2.25,2.25,3.27,2.6,0.527,1.93
AGTCAAAGTTCAGGACGAGGTAACGTCAAGCACG,4.26,3.98,1.22,1.77,-0.0254,3.5,4.43,4.98,1.87,4.04
ATCTCTAGGTACCCAAGTTCAGTGAATGCCGAAC,0.332,1.7,3,0.887,1.08,0.625,0.408,0.456,0.321,0.493
CGTCCAAGGTCAGAGAGGGCAGTGAATGCCGAGT,5.26,3.77,0.447,2.71,-0.0412,4.26,2.13,2.88,0.148,1.46
GCTCGGAGGACAAGGTGAGAGCTTTGTCCGTAGA,-0.399,-0.339,-1.2,-0.463,-1.12,-0.0348,-0.809,-0.0501,-1.12,-0.422
ATCGAAAGGTCGAGGTGAGTGTAGAGAAAGGGAA,4.53,3.52,0.118,2.74,0.572,4.69,3.13,3.76,1.42,2.6
TAGCCTAGGTCATGAGGGCCAGTATAGTGTCGGC,3.91,3.07,0.189,1.73,-0.262,3.69,2.94,2.69,0.483,1.94
CAAACTAGGTCACCGGAAGGTCAAAATCCGCATG,5.79,5.77,4.45,5.33,1.71,6.21,9.82,7.79,5.96,7.63
CCGACTGGGGCGGAAAGGTTACCATACCATCCGG,0.516,0.85,0.0346,1.23,-0.589,2.08,1.41,2.7,0.707,1.99
CGTATTAGTTGACCATAAGGGCAACCGAAGCTCG,0.6,0.437,0.259,0.258,0.134,0.617,0.684,0.523,-0.0743,0.805
AGAATGAGGTTATTAAGATCACGGAATTGCGGTC,1.57,1.78,0.215,1.57,0.0573,3.18,1.99,2.7,0.647,1.6
CGTCCAAGGTCAAAGGAGGTCAGTGAAGACAGAT,7.79,7.44,4.18,5.88,1.51,6.08,5.84,5.46,2.75,4.81
CCTAGCAGGCCAATCTCGGTCACTCAAGGCTTGA,0.604,2.68,0.339,-0.0855,-0.585,0.406,-0.312,-0.384,-1.26,-0.439
ATCTCGAGGTAAAAGTTCAGTGAATCCCGAGGAT,1.26,1.85,0.551,1.28,0.304,3.44,5.01,5.51,4.17,5.67
CCGACTGGGGCAAAGGTTACCATACTCAGTACGA,1.57,1.66,0.0551,2.1,-0.895,5.49,11.2,9.84,8.71,11.5
